According to PubChem BioAssay (NCI):
About 79,000 compounds went through this panel and 15% of them were active in at least one assay; those are over-represented in the sample as a whole. Activity calls are given as the source filed them. Cut-off read from the data, not from the text of the source: active = growth inhibition above about 70%; inactive = the rest.

Tests used:
[1] = NCI Yeast Anticancer Drug Screen. Data for the wt1 strain (AID 149);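 note: 0% = growth of vehicle-treated wt1 cultures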; conditions: S. cerevisiae wt1 strain (SPY 50644) growth inhibition, stronger effect = higher value
In short: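 Vehicle-normalised growth inhibition; strain wt1; compound exposure.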

[2] = NCI Yeast Anticancer Drug Screen. Data for the rad50EPP+ strain (AID 151);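 note: 0% = growth of vehicle-treated control cultures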; conditions: S. cerevisiae rad50 mutant strain, stronger effect = higher value
In short: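 rad50EPP+ yeast treated with test compounds. Readout: growth vs vehicle control.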

[3] = NCI Yeast Anticancer Drug Screen. Data for the mgt1 strain (AID 153); conditions: S. cerevisiae mgt1 mutant growth inhibition, stronger effect = higher value
In short: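 Growth inhibition relative to vehicle controls was scored for the mgt1 yeast strain after compound exposure.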

[4] = NCI Yeast Anticancer Drug Screen. Data for the rad50 strain (AID 155);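 note: 0% = growth of vehicle-only cultures of the same strain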; conditions: S. cerevisiae rad50 strain growth inhibition, stronger effect = higher value
In short: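 A DNA repair-deficient yeast mutant serves as the test organism; compound-induced growth inhibition is calculated against vehicle-treated cells.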

[5] = NCI Yeast Anticancer Drug Screen. Data for the mec2-1 strain (AID 157); conditions: S. cerevisiae mec2-1 strain, stronger effect = higher value
In short: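 Growth inhibition is read against vehicle-treated controls after compound exposure of the mec2-1 yeast strain, which is defective in DNA damage repair or cell cycle control.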

[6] = NCI Yeast Anticancer Drug Screen. Data for the rad14 strain (AID 159);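 note: 0% = growth of vehicle-treated control cultures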; conditions: S. cerevisiae rad14 strain growth inhibition, stronger effect = higher value
In short: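 Vehicle-treated cultures served as the baseline for growth inhibition of a DNA repair-mutant yeast strain exposed to each compound.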

[7] = NCI Yeast Anticancer Drug Screen. Data for the sgs1 mgt1 strain (AID 161);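 note: 0% = growth of cultures given vehicle only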; conditions: S. cerevisiae sgs1 mgt1 strain, stronger effect = higher value
In short: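 Percent growth inhibition was derived by comparing compound-exposed mutant yeast with vehicle-exposed cultures. The strain carries alterations in DNA damage repair.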

[8] = NCI Yeast Anticancer Drug Screen. Data for the CLN2oe strain (AID 163);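 note: 0% = growth of vehicle-only control cultures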; conditions: S. cerevisiae CLN2oe strain, stronger effect = higher value
In short: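 Compound-treated yeast; growth vs vehicle ctrl = % inhibition. Genetically altered strain (cell-cycle control).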

[9] = NCI Yeast Anticancer Drug Screen. Data for the cln2 rad14 strain (AID 165);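 note: 0% = growth equal to vehicle treated cultures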; conditions: S. cerevisiae cln2 rad14 strain, stronger effect = higher value
In short: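 Growth inhibition, relative to vehicle-treated controls, is the read-out. The test organism is a yeast strain with defined genetic alterations, cln2 rad14.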

[10] = NCI Yeast Anticancer Drug Screen. Data for the bub3 strain (AID 167); conditions: S. cerevisiae bub3 mutant strain, stronger effect = higher value
In short: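 Inhibition values come from growth of compound-treated mutant yeast normalised to vehicle-treated controls.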

[11] = NCI Yeast Anticancer Drug Screen. Data for the wt2 strain (AID 169);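 note: 0% = growth of vehicle-treated yeast cultures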; conditions: S. cerevisiae wt2 strain growth inhibition, stronger effect = higher value
In short: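 Compound exposure of yeast; growth compared with vehicle controls; inhibition reported.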

[12] = NCI Yeast Anticancer Drug Screen. Data for the mlh1 strain (AID 171);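 note: 0% = growth of vehicle-treated control cultures of the same strain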; conditions: S. cerevisiae mlh1 strain growth inhibition, stronger effect = higher value
In short: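 Compounds are applied to a genetically altered yeast strain, and its growth is compared with that of vehicle-treated cultures to give percent inhibition.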

[13] = NCI Yeast Anticancer Drug Screen. Data for the sgs1 strain (AID 173);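 note: 0% = growth of vehicle-only control cultures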; conditions: S. cerevisiae sgs1 mutant, stronger effect = higher value
In short: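 Compounds applied to genetically altered yeast; growth compared with vehicle-treated cultures to give % inhibition.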

[14] = NCI Yeast Anticancer Drug Screen. Data for the mlh1 rad18 strain (AID 175); conditions: S. cerevisiae mlh1 rad18 strain growth inhibition, stronger effect = higher value
In short: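 Cells of a genetically altered yeast strain, deficient in DNA damage repair, were treated with compound. Their growth was then compared with that of vehicle-treated cultures to give inhibition.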

[15] = NCI Yeast Anticancer Drug Screen. Data for the rad18 strain (AID 177); conditions: S. cerevisiae rad18 mutant growth inhibition, stronger effect = higher value
In short: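 Compounds are applied to a repair-deficient yeast strain, and growth is compared with that of vehicle-treated cultures to give percent inhibition.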

[16] = NCI Yeast Anticancer Drug Screen. Data for the rad52 strain (AID 147);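 note: 0% = growth of vehicle-treated control cultures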; conditions: S. cerevisiae rad52 mutant growth inhibition, stronger effect = higher value
In short: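 DNA repair-defective yeast; compound exposure; growth scored against vehicle controls.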

[17] = at 5.0 µM (retest, dose inferred, filed as 0.5)
[18] = at 50.0 µM (retest, dose inferred, filed as 5.0)

Measured: growth inhibition

CCCCCCCSCC1C(=O)C23C(O)C1CCC2C12COC3(O)C(O)C1C(C)(C)CCC2O (stereo unspecified)
inactive: [1]; at 1.2 µM 16% | [1]; at 3.7 µM 5% | [2]; at 1.2 µM 26% | [2]; at 3.7 µM 27% | [2]; at 11.0 µM 32% | [2]; at 33.0 µM 28% | [2]; at 100.0 µM 6% | [3]; at 1.2 µM 20% | [3]; at 3.7 µM 20% | [4]; at 1.2 µM 13% | [4]; at 3.7 µM 16% | [4]; [17] -12% | [4]; at 11.0 µM 66% | [5]; at 1.2 µM 23% | [5]; at 3.7 µM 15% | [5]; [17] 2% | [5]; at 11.0 µM 67% | [6]; at 1.2 µM -9% | [6]; at 3.7 µM 5% | [7]; [17] 28% | [8]; at 1.2 µM 19% | [8]; at 3.7 µM 6% | [9]; [17] 54% | [10]; at 1.2 µM 4% | [10]; at 3.7 µM 9% | [10]; [17] 65% | [11]; at 1.2 µM 14% | [11]; at 3.7 µM 0% | [11]; at 11.0 µM 67% | [12]; at 1.2 µM -1% | [12]; at 3.7 µM 23% | [13]; at 1.2 µM 26% | [13]; at 3.7 µM 19% | [14]; [17] 50% | [15]; at 1.2 µM -1% | [15]; at 3.7 µM 2%
active: [1]; at 11.0 µM 82% | [1]; at 33.0 µM 95% | [1]; at 100.0 µM 90% | [3]; at 11.0 µM 88% | [3]; at 33.0 µM 96% | [3]; at 100.0 µM 89% | [4]; at 33.0 µM 93% | [4]; [18] 74% | [4]; at 50.0 µM 87.5% | [4]; at 100.0 µM 81% | [5]; at 33.0 µM 94% | [5]; [18] 97% | [5]; at 50.0 µM 88.2% | [5]; at 100.0 µM 87% | [6]; at 11.0 µM 84% | [6]; at 33.0 µM 95% | [6]; at 100.0 µM 91% | [7]; [18] 95% | [7]; at 50.0 µM 87.8% | [8]; at 11.0 µM 89% | [8]; at 33.0 µM 97% | [8]; at 100.0 µM 91% | [9]; [18] 97% | [9]; at 50.0 µM 85.8% | [10]; at 11.0 µM 78% | [10]; at 33.0 µM 94% | [10]; [18] 97% | [10]; at 50.0 µM 86.2% | [10]; at 100.0 µM 90% | [11]; at 33.0 µM 95% | [11]; at 100.0 µM 93% | [12]; at 11.0 µM 93% | [12]; at 33.0 µM 95% | [12]; at 100.0 µM 91% | [13]; at 11.0 µM 89% | [13]; at 33.0 µM 95% | [13]; at 100.0 µM 84% | [14]; [18] 94% | [14]; at 50.0 µM 88.8% | [15]; at 11.0 µM 89% | [15]; at 33.0 µM 94% | [15]; at 100.0 µM 87%

Cc1ccnc2c(O)cccc12
inactive: [1]; at 1.2 µM -5% | [1]; at 3.7 µM 19% | [2]; at 1.2 µM -1% | [3]; at 1.2 µM -8% | [4]; at 1.2 µM 6% | [4]; [17] 24% | [5]; at 1.2 µM 31% | [5]; [17] -1% | [8]; at 1.2 µM 24% | [9]; [17] 22% | [10]; at 1.2 µM -6% | [10]; at 3.7 µM 47% | [10]; [17] 41% | [11]; at 1.2 µM -8% | [11]; at 3.7 µM 25% | [12]; at 1.2 µM 14% | [13]; at 1.2 µM -13% | [13]; at 3.7 µM 59% | [15]; at 1.2 µM -3% | [15]; at 3.7 µM 60%
active: [1]; at 11.0 µM 76% | [1]; at 33.0 µM 93% | [1]; at 100.0 µM 98% | [2]; at 3.7 µM 98% | [2]; at 11.0 µM 99% | [2]; at 33.0 µM 99% | [2]; at 100.0 µM 99% | [3]; at 3.7 µM 73% | [3]; at 11.0 µM 91% | [3]; at 33.0 µM 99% | [3]; at 100.0 µM 99% | [4]; at 3.7 µM 97% | [4]; at 11.0 µM 98% | [4]; at 33.0 µM 99% | [4]; [18] 99% | [4]; at 50.0 µM 98.2% | [4]; at 100.0 µM 99% | [5]; at 3.7 µM 98% | [5]; at 11.0 µM 100% | [5]; at 33.0 µM 100% | [5]; [18] 98% | [5]; at 50.0 µM 97.3% | [5]; at 100.0 µM 100% | [7]; [17] 73% | [7]; [18] 99% | [7]; at 50.0 µM 97.8% | [8]; at 3.7 µM 98% | [8]; at 11.0 µM 99% | [8]; at 33.0 µM 100% | [8]; at 100.0 µM 99% | [9]; [18] 96% | [9]; at 50.0 µM 97.5% | [10]; at 11.0 µM 98% | [10]; at 33.0 µM 99% | [10]; [18] 99% | [10]; at 50.0 µM 97.9% | [10]; at 100.0 µM 99% | [11]; at 11.0 µM 80% | [11]; at 33.0 µM 84% | [11]; at 100.0 µM 97% | [12]; at 3.7 µM 99% | [12]; at 11.0 µM 99% | [12]; at 33.0 µM 100% | [12]; at 100.0 µM 99% | [13]; at 11.0 µM 98% | [13]; at 33.0 µM 99% | [13]; at 100.0 µM 99% | [14]; [17] 87% | [14]; [18] 99% | [14]; at 50.0 µM 98.7% | [15]; at 11.0 µM 97% | [15]; at 33.0 µM 99% | [15]; at 100.0 µM 99%

CNC(=O)OCc1c(COC(=O)NC)c(C)n(-c2ccc(Br)cc2)c1C
active: [16]; at 100.0 µM 87% | [3]; at 100.0 µM 99% | [4]; at 100.0 µM 91% | [5]; at 100.0 µM 97% | [6]; at 33.0 µM 73% | [6]; at 100.0 µM 98% | [7]; at 50.0 µM 78% | [10]; at 50.0 µM 85% | [10]; at 100.0 µM 98% | [12]; at 100.0 µM 97% | [13]; at 100.0 µM 96%
inactive: [16]; at 1.2 µM -7% | [16]; at 3.7 µM -6% | [16]; at 11.0 µM -8% | [16]; at 33.0 µM 6% | [3]; at 1.2 µM -15% | [3]; at 3.7 µM -17% | [3]; at 11.0 µM -20% | [3]; at 33.0 µM 14% | [4]; at 1.2 µM -15% | [4]; at 3.7 µM -27% | [4]; [17] 27% | [4]; at 11.0 µM -17% | [4]; at 33.0 µM -2% | [4]; [18] 46% | [4]; at 50.0 µM 30.4% | [5]; at 1.2 µM -37% | [5]; at 3.7 µM -24% | [5]; [17] 22% | [5]; at 11.0 µM -23% | [5]; at 33.0 µM -8% | [5]; [18] 23% | [5]; at 50.0 µM 13% | [6]; at 1.2 µM -23% | [6]; at 3.7 µM -16% | [6]; at 11.0 µM -7% | [7]; [17] 4% | [7]; [18] -61% | [8]; at 1.2 µM -7% | [8]; at 3.7 µM 0% | [8]; at 11.0 µM -1% | [8]; at 33.0 µM -2% | [8]; at 100.0 µM 69% | [9]; [17] 10% | [9]; [18] -81% | [9]; at 50.0 µM 30% | [10]; at 1.2 µM -29% | [10]; at 3.7 µM -18% | [10]; [17] 0% | [10]; at 11.0 µM -18% | [10]; at 33.0 µM 41% | [10]; [18] -63% | [12]; at 1.2 µM -26% | [12]; at 3.7 µM -13% | [12]; at 11.0 µM 9% | [12]; at 33.0 µM 59% | [13]; at 1.2 µM 15% | [13]; at 3.7 µM 12% | [13]; at 11.0 µM 19% | [13]; at 33.0 µM 32%
